Common to all, as to assay: DAPPL (digital affinity profiling via proximity ligation, sequencing); 10 mM Tris-HCl pH 7.5, 50 mM NaCl, 1 mM DTT, 4% glycerol, room temperature, 30 min; GST-TFs on glutathione beads, 16-mer random dsDNA library, 0.1% formaldehyde crosslink after washing; high values mean tight binding
Holding throughout (conditions): protein: recombinant; tags: N-terminal GST; dsDNA, one strand shown

Test [1] deals with T1, ERF (Homo sapiens, UniProt P50548 1-548).
T1 sequence: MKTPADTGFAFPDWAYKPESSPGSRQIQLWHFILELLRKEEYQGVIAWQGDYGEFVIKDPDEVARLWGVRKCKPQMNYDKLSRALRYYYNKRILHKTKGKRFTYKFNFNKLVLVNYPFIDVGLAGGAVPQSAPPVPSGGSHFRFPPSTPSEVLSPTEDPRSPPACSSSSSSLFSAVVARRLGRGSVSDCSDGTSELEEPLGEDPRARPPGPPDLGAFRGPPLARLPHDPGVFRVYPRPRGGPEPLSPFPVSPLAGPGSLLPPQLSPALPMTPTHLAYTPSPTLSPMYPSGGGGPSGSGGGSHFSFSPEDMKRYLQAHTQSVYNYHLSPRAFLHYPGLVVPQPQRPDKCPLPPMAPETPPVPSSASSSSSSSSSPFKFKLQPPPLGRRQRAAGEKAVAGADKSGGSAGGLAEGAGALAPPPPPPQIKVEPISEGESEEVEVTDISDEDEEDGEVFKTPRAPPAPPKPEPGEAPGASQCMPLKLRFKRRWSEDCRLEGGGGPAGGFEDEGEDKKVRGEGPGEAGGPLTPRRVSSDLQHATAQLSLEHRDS
The essentials:
(§1)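 Binding signal is each hexamer's read frequency for a factor divided by its frequency in the tag-only sample. The factors were GST-fused human transcription factors from yeast, captured on glutathione beads, DNA-barcoded and pooled with that sample. Pools were incubated with 200 nmole of a random double-stranded 16-mer DNA library in Tris/NaCl/DTT/glycerol buffer at room temperature for 30 min, then washed, crosslinked with 0.1% formaldehyde, proximity-ligated with BsaI/T4 ligase (1 h, 37 °C), PCR-amplified and sequenced on an Illumina NextSeq500.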

The target in test [2] is T2, ETV3L (Homo sapiens, UniProt Q6ZN32 1-361).
T2 sequence: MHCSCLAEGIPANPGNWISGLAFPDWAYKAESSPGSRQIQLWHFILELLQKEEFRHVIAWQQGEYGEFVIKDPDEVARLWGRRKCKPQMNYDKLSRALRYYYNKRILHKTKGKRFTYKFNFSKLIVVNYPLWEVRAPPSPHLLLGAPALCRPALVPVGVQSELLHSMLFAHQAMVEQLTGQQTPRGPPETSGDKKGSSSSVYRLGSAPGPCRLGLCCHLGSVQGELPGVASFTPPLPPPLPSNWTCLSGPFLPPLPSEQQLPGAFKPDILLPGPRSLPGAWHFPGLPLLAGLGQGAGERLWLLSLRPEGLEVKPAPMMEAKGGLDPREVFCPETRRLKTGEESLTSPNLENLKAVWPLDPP
A digest of the protocol:
as §1

Test [3] addresses T3, ETS2 (Homo sapiens, UniProt P15036 1-469).
T3 sequence: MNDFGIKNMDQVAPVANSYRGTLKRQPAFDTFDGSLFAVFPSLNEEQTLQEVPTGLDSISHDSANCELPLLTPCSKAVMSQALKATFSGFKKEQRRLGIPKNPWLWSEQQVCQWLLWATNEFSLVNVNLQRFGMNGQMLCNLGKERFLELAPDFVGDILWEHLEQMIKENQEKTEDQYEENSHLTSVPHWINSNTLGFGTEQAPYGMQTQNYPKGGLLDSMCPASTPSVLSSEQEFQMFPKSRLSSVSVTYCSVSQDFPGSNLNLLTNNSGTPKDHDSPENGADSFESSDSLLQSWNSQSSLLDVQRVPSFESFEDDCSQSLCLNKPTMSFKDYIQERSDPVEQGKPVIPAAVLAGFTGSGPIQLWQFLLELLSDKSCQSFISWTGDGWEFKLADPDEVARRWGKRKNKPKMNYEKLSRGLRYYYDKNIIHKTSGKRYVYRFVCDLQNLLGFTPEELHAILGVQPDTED
A digest of the protocol:
as §1

Test [4] deals with T4, SPDEF (Homo sapiens, UniProt O95238 1-335).
T4 sequence: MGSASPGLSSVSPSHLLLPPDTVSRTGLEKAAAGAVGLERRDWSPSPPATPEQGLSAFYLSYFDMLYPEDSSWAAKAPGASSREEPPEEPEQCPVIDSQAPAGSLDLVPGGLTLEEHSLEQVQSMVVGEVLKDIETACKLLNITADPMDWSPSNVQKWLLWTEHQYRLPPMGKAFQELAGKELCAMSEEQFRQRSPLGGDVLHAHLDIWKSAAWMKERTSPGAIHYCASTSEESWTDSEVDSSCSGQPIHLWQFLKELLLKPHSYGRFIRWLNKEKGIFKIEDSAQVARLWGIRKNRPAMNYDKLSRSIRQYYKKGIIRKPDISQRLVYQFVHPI
The essentials: as §1

Test [5] has as its target T5, ETV7 (Homo sapiens, UniProt Q9Y603 1-341).
T5 sequence: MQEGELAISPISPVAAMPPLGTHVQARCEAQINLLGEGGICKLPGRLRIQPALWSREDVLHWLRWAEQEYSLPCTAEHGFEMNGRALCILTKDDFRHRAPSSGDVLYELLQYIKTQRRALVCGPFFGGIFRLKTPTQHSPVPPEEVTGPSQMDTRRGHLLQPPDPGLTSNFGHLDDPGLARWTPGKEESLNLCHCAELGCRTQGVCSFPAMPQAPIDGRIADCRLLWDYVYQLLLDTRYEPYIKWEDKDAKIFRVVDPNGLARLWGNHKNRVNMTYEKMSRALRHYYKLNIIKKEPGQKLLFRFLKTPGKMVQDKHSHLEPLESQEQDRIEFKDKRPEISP
The essentials: as §1

The target of test [6] is T6, ELF5 (Homo sapiens, UniProt Q9UKW6-2 1-255).
T6 sequence: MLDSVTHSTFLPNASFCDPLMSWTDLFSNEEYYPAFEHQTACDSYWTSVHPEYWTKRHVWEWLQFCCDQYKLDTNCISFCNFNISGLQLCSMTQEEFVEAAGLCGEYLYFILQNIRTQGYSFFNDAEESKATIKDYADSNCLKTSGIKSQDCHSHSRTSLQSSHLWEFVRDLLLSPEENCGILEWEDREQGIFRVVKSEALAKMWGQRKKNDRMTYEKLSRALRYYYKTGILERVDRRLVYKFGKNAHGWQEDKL
A digest of the protocol:
as §1

Test [7] deals with T7, ETV3 (Homo sapiens, UniProt P41162-2 1-143).
T7 sequence: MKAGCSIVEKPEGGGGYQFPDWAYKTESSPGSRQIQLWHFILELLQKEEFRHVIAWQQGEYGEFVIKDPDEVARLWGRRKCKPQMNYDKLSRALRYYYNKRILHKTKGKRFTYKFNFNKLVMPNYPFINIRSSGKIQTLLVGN
A digest of the protocol: as §1

The target of test [8] is ETV6 (Homo sapiens, UniProt P41212 1-452). The essentials:
as §1

Sequence of ETV6 (P41212 whole entry): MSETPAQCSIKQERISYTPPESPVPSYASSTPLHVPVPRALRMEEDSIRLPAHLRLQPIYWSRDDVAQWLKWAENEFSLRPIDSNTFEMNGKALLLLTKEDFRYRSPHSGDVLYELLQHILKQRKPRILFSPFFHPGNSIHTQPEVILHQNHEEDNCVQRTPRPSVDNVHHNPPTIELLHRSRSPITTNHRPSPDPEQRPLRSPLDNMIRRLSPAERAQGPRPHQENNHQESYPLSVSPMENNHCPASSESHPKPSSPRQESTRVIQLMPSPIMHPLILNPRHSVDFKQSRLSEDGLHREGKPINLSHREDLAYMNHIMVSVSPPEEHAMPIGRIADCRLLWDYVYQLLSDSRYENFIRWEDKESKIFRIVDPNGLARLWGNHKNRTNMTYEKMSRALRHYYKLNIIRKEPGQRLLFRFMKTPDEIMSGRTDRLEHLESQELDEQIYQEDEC

As for TGATCC, the binding signal was 1.23 fold enrichment (6-mer frequency, TF over GST control) in test [1]; 1.28 fold enrichment (6-mer frequency, TF over GST control) in test [2]; 1.25 fold enrichment (6-mer frequency, TF over GST control) in test [3]; 1.63 fold enrichment (6-mer frequency, TF over GST control) in test [4]; 1.12 fold enrichment (6-mer frequency, TF over GST control) in test [5]; 1.35 fold enrichment (6-mer frequency, TF over GST control) in test [6]. Also, the binding signal is 1.24 fold enrichment (6-mer frequency, TF over GST control) in test [7] and 1.26 fold enrichment (6-mer frequency, TF over GST control) in test [8].
As for TGACCT, the binding signal in test [1] was 1.66 fold enrichment (6-mer frequency, TF over GST control); in test [2], 1.83 fold enrichment (6-mer frequency, TF over GST control); in test [3] it was 1.72 fold enrichment (6-mer frequency, TF over GST control); in test [4] it was 1.74 fold enrichment (6-mer frequency, TF over GST control); in test [5], 1.75 fold enrichment (6-mer frequency, TF over GST control); in test [6], 1.73 fold enrichment (6-mer frequency, TF over GST control). Besides, the binding signal is 1.59 fold enrichment (6-mer frequency, TF over GST control) in test [7] and 1.66 fold enrichment (6-mer frequency, TF over GST control) in test [8].
As for TAATCC, the binding signal was 1.12 fold enrichment (6-mer frequency, TF over GST control) in test [1]; 1.21 fold enrichment (6-mer frequency, TF over GST control) in test [2]; 1.36 fold enrichment (6-mer frequency, TF over GST control) in test [3]; 1.44 fold enrichment (6-mer frequency, TF over GST control) in test [4]; 1.28 fold enrichment (6-mer frequency, TF over GST control) in test [5]; 1.19 fold enrichment (6-mer frequency, TF over GST control) in test [6]. In addition, the binding signal is 1.29 fold enrichment (6-mer frequency, TF over GST control) in test [7] and 1.27 fold enrichment (6-mer frequency, TF over GST control) in test [8].
Regarding CACAAC, the binding signal is 1.36 fold enrichment (6-mer frequency, TF over GST control) in test [1]; 1.29 fold enrichment (6-mer frequency, TF over GST control) in test [2]; 1.25 fold enrichment (6-mer frequency, TF over GST control) in test [3]; 1.25 fold enrichment (6-mer frequency, TF over GST control) in test [4]; 1.13 fold enrichment (6-mer frequency, TF over GST control) in test [5]; 1.28 fold enrichment (6-mer frequency, TF over GST control) in test [6]. In addition, the binding signal in test [7] was 1.22 fold enrichment (6-mer frequency, TF over GST control); in test [8], 1.24 fold enrichment (6-mer frequency, TF over GST control).
CACCCG: the binding signal in test [1] is 1.25 fold enrichment (6-mer frequency, TF over GST control); in test [2], 1.32 fold enrichment (6-mer frequency, TF over GST control); in test [3], 1.19 fold enrichment (6-mer frequency, TF over GST control); in test [4], 1.28 fold enrichment (6-mer frequency, TF over GST control); in test [5] it was 1.15 fold enrichment (6-mer frequency, TF over GST control); in test [6] it was 1.19 fold enrichment (6-mer frequency, TF over GST control). Moreover, the binding signal in test [7] was 1.25 fold enrichment (6-mer frequency, TF over GST control); in test [8], 1.11 fold enrichment (6-mer frequency, TF over GST control).
Take CCACTG: the binding signal was 1.22 fold enrichment (6-mer frequency, TF over GST control) in test [1]; 1.15 fold enrichment (6-mer frequency, TF over GST control) in test [2]; 1.16 fold enrichment (6-mer frequency, TF over GST control) in test [3]; 1.14 fold enrichment (6-mer frequency, TF over GST control) in test [4]; 1.1 fold enrichment (6-mer frequency, TF over GST control) in test [5]; 1.09 fold enrichment (6-mer frequency, TF over GST control) in test [6]. Further, the binding signal in test [7] was 1.15 fold enrichment (6-mer frequency, TF over GST control); in test [8] it was 1.22 fold enrichment (6-mer frequency, TF over GST control).
In the case of CAACTG, the binding signal in test [1] is 1.18 fold enrichment (6-mer frequency, TF over GST control); in test [2] it was 1.17 fold enrichment (6-mer frequency, TF over GST control); in test [3] it was 1.13 fold enrichment (6-mer frequency, TF over GST control); in test [4], 1.08 fold enrichment (6-mer frequency, TF over GST control); in test [5], 1.06 fold enrichment (6-mer frequency, TF over GST control); in test [6], 1.08 fold enrichment (6-mer frequency, TF over GST control). Further, the binding signal in test [7] is 1.16 fold enrichment (6-mer frequency, TF over GST control); in test [8], 1.12 fold enrichment (6-mer frequency, TF over GST control).
TCCACT: the binding signal in test [1] was 1.42 fold enrichment (6-mer frequency, TF over GST control); in test [2] it was 1.49 fold enrichment (6-mer frequency, TF over GST control); in test [3] it was 1.45 fold enrichment (6-mer frequency, TF over GST control); in test [4], 1.37 fold enrichment (6-mer frequency, TF over GST control); in test [5], 1.4 fold enrichment (6-mer frequency, TF over GST control); in test [6], 1.42 fold enrichment (6-mer frequency, TF over GST control). The binding signal is 1.41 fold enrichment (6-mer frequency, TF over GST control) in test [7] and 1.39 fold enrichment (6-mer frequency, TF over GST control) in test [8].
Consider ATGTCA, for which the binding signal is 1.2 fold enrichment (6-mer frequency, TF over GST control) in test [1]; 1.2 fold enrichment (6-mer frequency, TF over GST control) in test [2]; 1.2 fold enrichment (6-mer frequency, TF over GST control) in test [3]; 1.1 fold enrichment (6-mer frequency, TF over GST control) in test [4]; 1.02 fold enrichment (6-mer frequency, TF over GST control) in test [5]; 1.09 fold enrichment (6-mer frequency, TF over GST control) in test [6]. For the same sequence, the binding signal is 1.12 fold enrichment (6-mer frequency, TF over GST control) in test [7] and 1.11 fold enrichment (6-mer frequency, TF over GST control) in test [8].

These data come from publication PMC7862700, “An all-to-all approach to the identification of sequence-specific readers for epigenetic DNA modifications on cytosine”.
